TDP1 cell noCPT = qHTS for Inhibitors of human tyrosyl-DNA phosphodiesterase 1 (TDP1): qHTS in cells in absence of CPT; DT40 Tdp1-/- hTDP1 cells, no CPT, ATP luminescence, 48 h; Potency, µM (doses to about 46.2 µM), actives largely listed as inhibitors; 420,000 tested, 15% active; note: nearly all actives have a fitted effect of over 55% in size
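Stably hTDP1-transfected Tdp1-null chicken DT40 cells were treated with library compounds minus camptothecin and grown for at least 48 hr at 37 °C, after which cellular ATP was quantified by luminescence.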
IL-1B inflam inh = qHTS for Inhibitors of Inflammasome Signaling: IL-1-beta AlphaLISA Primary Screen. AID 743279, 2014. THP-1 LPS/ATP IL-1B secretion, AlphaLISA, 16 h; hits give low values. activity change, % at 57.5 µM. 360,000 tested, 4.7% active; in the data active = activity change below about -50%; inconclusive = mostly about -30% to -49%
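Secreted IL-1B measured by AlphaLISA bead assay after 16 h compound exposure of THP-1 cells; compounds (final up to 57.5 uM) added 1 h before LPS (250 ng/mL) and ATP (1.25 mM) stimulation; lower signal means less secretion.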
DT40 TDP1 CPT = qHTS for Inhibitors of human tyrosyl-DNA phosphodiesterase 1 (TDP1): qHTS in cells in presence of CPT | chicken DT40 Tdp1-/-;hTDP1 cells + 20 nM CPT, ATP luminescence, 48 h | Potency, µM (series often up to 46.2 µM), most hits filed as inhibitors | 420,000 tested, 12% active; note: nearly all actives have a fitted effect of over 55% in size
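Chicken DT40 Tdp1-/- cells complemented with human TDP1, 400 cells/well, exposed to compounds plus 20 nM camptothecin for at least 48 h at 37 C; viability read as ATP content by CellTiter-Glo luminescence.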
LDHA inh = qHTS assay for inhibitors of human lactate dehydrogenase | purified LDHA, NADH/diaphorase-resazurin fluorescence; hits give low values | activity change, % (values are at about 110 or 230 µM) | 480,000 tested, 0.15% active; in the data active = activity change below about -30%; inconclusive = mostly about -25% to -30%
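Remaining NADH was detected by diaphorase (0.133 mg/mL) converting 37 µM resazurin to fluorescent resorufin, read at 0 and 20 minutes. The preceding 5-minute room-temperature reaction used 2 nM LDHA, 0.2 mM sodium pyruvate and 0.06 mM NADH at pH 7.4.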
Gal4-VP16 FLuc = VP16 counterscreen qHTS for inhibitors of ROR gamma transcriptional activity; Drosophila S2 Gal4-VP16 UAS-luciferase, luminescence, 20 h; Potency, µM (doses to about 53.6 µM), most hits filed as inhibitors; 310,000 tested, 3.5% active; AID 2546, 2010;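 note: Gal4-VP16 expression switched on by copper sulfate through the metallothionein promoter; nearly all actives have a fitted effect of over 50% in size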
RORg inh = qHTS for inhibitors of ROR gamma transcriptional activity; Nuclear receptor ROR-gamma (Mus musculus), P51450; Drosophila S2 Gal4-RORgamma UAS-luciferase reporter, 20 h; Potency, µM (series often up to 53.6 µM), hits mostly inhibitors; 310,000 tested, 5.4% active; AID 2551, 2010; note: nearly all actives have a fitted effect of over 60% in size
Target sequence (P51450 whole entry, looked up, the tested form may be a part): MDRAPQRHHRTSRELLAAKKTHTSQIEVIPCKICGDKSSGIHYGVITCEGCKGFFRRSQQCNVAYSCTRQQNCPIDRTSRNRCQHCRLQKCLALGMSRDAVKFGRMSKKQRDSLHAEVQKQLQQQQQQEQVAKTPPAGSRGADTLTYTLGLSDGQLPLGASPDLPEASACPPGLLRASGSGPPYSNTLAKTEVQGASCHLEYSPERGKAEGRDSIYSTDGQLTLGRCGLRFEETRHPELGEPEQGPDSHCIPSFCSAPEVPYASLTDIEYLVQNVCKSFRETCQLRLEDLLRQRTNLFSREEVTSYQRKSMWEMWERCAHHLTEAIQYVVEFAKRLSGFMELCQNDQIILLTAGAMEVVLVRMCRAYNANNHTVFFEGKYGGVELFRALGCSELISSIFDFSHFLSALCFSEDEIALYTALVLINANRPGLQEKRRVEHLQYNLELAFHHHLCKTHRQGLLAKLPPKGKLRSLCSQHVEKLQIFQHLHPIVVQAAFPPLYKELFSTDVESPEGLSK
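Schneider cells (Drosophila), stable Gal4 DBD–ROR gamma + UAS-luc; 1 hr cmpd preincubation; Cu2+ induction 700 uM final; 20 hr ambient; luminescence.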
A number is an active result; 0 = inactive; ? = inconclusive; - = no result shown; [ ] = remark or other dose. Most compounds without a hit are left out; they make up all but 18% or so of the library. Unless noted, calls come from the whole dose curve; as a rule, active = well fitted curve in the direction sought with a large enough effect; inconclusive = small, poorly fitted or top-dose-only effect, or another doubt; inactive = no such curve, though single readings can be large; an effect the other way counts as inactive or inconclusive.

SMILES	TDP1 cell noCPT	IL-1B inflam inh	DT40 TDP1 CPT	LDHA inh	Gal4-VP16 FLuc	RORg inh
Cc1ccccc1N1CCN(C(=O)c2ccc(Oc3ccc(C(F)(F)F)cn3)cc2)CC1	13µM	-73	8.9µM	0	?	?
COC(=O)C1=CNC=C(C(=O)OC)C1c1ccc(Cl)c(Cl)c1	-	-	-	0	-	-
COc1ccc(CNC(=O)C2CCN(S(=O)(=O)c3cccc(-c4noc(C)n4)c3)CC2)cc1	9.2µM	-	23µM	0	-	-
CCCCN(C(=O)c1ccc(-c2ccc([N+](=O)[O-])cc2)o1)c1c(N)n(CCCC)c(=O)[nH]c1=O	16µM	0	?	0	-	-
Cc1ccc(OCC(=O)N2N=C(c3cccnc3)CC2(O)C(F)(F)F)cc1C (stereo unspecified)	?	0	16µM	0	?	0
O=C(c1cccs1)N1C[C@@H](O)[C@H](n2cc(-c3ccc(F)cc3)nn2)C[C@@H]1c1ccc(Cl)cc1	23.1µM	0	?	0	-	-
CC(C)Oc1ccc(Cn2c(-c3ccco3)n[nH]c2=S)cc1	0	0	0	0	4.5µM	2.8µM
Cn1ccnc1C(NC(=O)c1nn(C)c(=O)c2ccccc12)c1ccccc1 (stereo unspecified)	-	-	-	0	-	-
Cc1cc(NC(=S)N(CCN2CCOCC2)Cc2ccccc2F)ccc1Cl	18.4µM	-58.5	?	0	?	10µM
Cc1c(Cl)cccc1NC(=O)COC(=O)c1ccc2ccccc2n1	-	-	-	0	-	-
CN1CCN(c2ncc3nc(CCc4ccccc4)c(=O)n(Cc4cccs4)c3n2)CC1	20.6µM	-	?	-	0	0
Cc1c(CCOC(=O)c2cc([N+](=O)[O-])cc([N+](=O)[O-])c2)sc[n+]1CC(=O)c1ccccc1	0	0	0	0	?	0
COc1ccc(/C=C/C(=O)NC(=S)N2CCOCC2)cc1	0	0	0	0	?	4µM
Cc1cc(C(=O)Nc2nnc(C3CCCCC3)s2)no1	0	0	0	0	0	20µM
Cc1ccc(NC(=O)CSc2ccc3ccccc3n2)cc1	-	-	-	0	-	-
Cc1cc(C(=O)N/N=C/c2cc(Br)ccc2OC(=O)c2ccccc2)n[nH]1	6.5µM	0	7.3µM	0	0[0.365 µM]	?
Cc1ccc(C(=O)/C=C2\NCC(C)NC2=O)cc1 (stereo unspecified)	0	0	0	0	10µM	8.9µM
Cc1cccn2cc(CSc3ncc(C(F)(F)F)cc3Cl)nc12	-	-	-	0	-	-
CCCCCCCCS(=O)(=O)CCCO	-	-	-	0	-	-
Cn1c(Oc2ccc(F)cc2)nc2c1c(=O)n(Cc1ccccc1Cl)c(=O)n2C	12µM	-	23µM	0	-	-
CN(CCOc1ccccc1)Cc1cc(=O)oc2cc(O)ccc12	-	-	-	0	-	-
Brc1ccccc1Oc1ccc2nnnn2n1	-	-	-	0	-	-
Cc1cccnc1C(NC(=O)C1CCN(Cc2ccc(Cl)cc2)CC1)c1ccccc1 (stereo unspecified)	16.4µM	?	16.4µM	0	-	-
CN(Cc1ccc(Cl)cc1)C(CCc1ccccc1)C(=O)NC1CCCCC1 (stereo unspecified)	15µM	0	?	0	-	-
O=S1(=O)CCOCCCN1Cc1cccc(C(F)(F)F)c1	0	0	0	0	0	0
SMILES	TDP1 cell noCPT	IL-1B inflam inh	DT40 TDP1 CPT	LDHA inh	Gal4-VP16 FLuc	RORg inh
COc1ccc(C(=O)Nc2cc(NC(=O)c3ccc(Br)o3)ccc2OC)cc1	-	-	-	0	-	-
C/C(=N\Nc1cc(C)nc(-c2ccccc2O)n1)c1ccccc1O	13µM	0	0	0	0	0
CC1=NN(C(=O)CSCc2ccccc2)C(O)(c2ccc(F)cc2)C1 (stereo unspecified)	0	0	0	0	?	7.1µM
CCOC(=O)c1c(NC(=O)CSc2nc3ccccc3o2)sc(C)c1C	?	0	?	0	0	0
CCCCN(CCCNC(=O)c1cc(Nc2cccc(SC)c2)nc2ccccc12)Cc1ccccc1	4.1µM	-	6.5µM	0	-	-
CNC(c1ccccc1)c1ccc(F)cc1 (stereo unspecified)	-	-	-	0	-	-
Cc1c(C(=O)N(Cc2cccc(Br)c2)C2CCS(=O)(=O)C2)oc2ccc(F)cc12 (stereo unspecified)	?	0	?	0	0	0
CCNc1nnc(SCc2nc(-c3ccccc3)no2)s1	-	-	-	0	-	-
CCN(CC)CCCNC(=O)c1cc(-c2ccc3c(c2)OCO3)on1	0	0	0	0	0	0
COc1cccc(C(=O)NCC2(c3ccccc3)CCCC2)c1	14.6µM	?	?	0	?	0
CCCCC(=O)NC(=S)Nc1cc(C(=O)O)ccc1OC	0	0	0	0	0	0
Cc1ccccc1C(=O)NCCc1sc2nc(-c3ccc(F)cc3)nn2c1C	-	-	-	0	-	-
COc1cccc(-c2nc(NC(C)(C)C)c3ccccc3n2)c1O	21µM	-51	?	0	?	?
COc1cc(N/C(N)=N/c2nc(C)cc(C)n2)cc(OC)c1	21µM	0	16µM	0	0	0
CSc1ccc(C(=O)Nc2ccc(-c3nc4ccccc4s3)c(O)c2)cc1	?	-	?	0	-	-
O=C(NC1=NCCS1)c1cc(Cl)ccc1Cl	0	0	0	0	-	-
COc1ccc2c(c1OC)c(=O)n1c3ccc(OC(C)C(=O)NCCN4CCOCC4)cc3c3ccnc2c31 (stereo unspecified)	23.1µM	?	16.4µM	0	0	0
CN1/C(=C/C=C/c2n(C)c3cc([N+](=O)[O-])c([N+](=O)[O-])cc3[n+]2C)C(C)(C)c2ccccc21	3.7µM	-52	?	0	-	-
Cc1[nH]c2ccccc2c1C(c1ccccn1)N1CCCC1 (stereo unspecified)	16µM	0	?	0	0	0
O=C(Nc1ccc(Cl)cc1)c1ccc2c3c(cccc13)CC2	-	-	-	0	-	-
CCOc1cc(N2CCOCC2)c(OCC)cc1NCC(=O)N1CCN(Cc2ccccc2)CC1	?	0	?	0	?	0
CCOc1ccc(NC(=O)CSc2nnc3scc(-c4ccccc4)n23)cc1	?	-	0	0	-	-
C=CCn1cc(C(=O)OC)c(=O)c2cc(S(=O)(=O)N3CCC(C)CC3)ccc21	0	0	0	0	0	11.2µM
Cc1cc(C)c(S(=O)(=O)NCCS(=O)(=O)N2CCN(c3ccccc3)CC2)c(C)c1	18.4µM	-	23.1µM	0	-	-
N#Cc1ccc(Cl)cc1NC(=O)COC(=O)c1cccc(S(=O)(=O)N2CCCCCC2)c1	-	-	-	0	-	-
CCC/C(O)=C1\C(=O)CC(C)(C)CC1=Nc1cccc([N+](=O)[O-])c1	?	0	?	0	0	0
